# In PubChem BioAssay (Tox21):
# Values without a mark were called inactive. Records with an inconclusive call do not appear. A call without a number means that no potency is given here. Active and inactive are the calls of the source. Unless noted, calls follow the shape of the dose curve; as a rule, active = well fitted curve in the direction sought with a large enough effect in the repeat runs; inconclusive = weak or mixed curves; inactive = no such curve, though single readings can be large; an effect the other way counts as inactive or inconclusive.
# Assays:
# [1] = qHTS assay to identify small molecule antagonists of the glucocorticoid receptor (GR) signaling pathway - cell viability counter screen (AID 720693); also: nearly all actives have a fitted effect of over 55% in size
# [2] = qHTS assay for identifying genotoxic compounds that show differential cytotoxicity against isogenic chicken DT40 cell lines with known DNA damage response pathways - Rev3 mutant cell line (AID 743014); also: nearly all actives have a fitted effect of over 55% in size; also: potency is read from the fitted curve at half-maximal effect
# [3] = qHTS assay for identifying genotoxic compounds that show differential cytotoxicity against isogenic chicken DT40 cell lines with known DNA damage response pathways - Rad54/Ku70 mutant cell line (AID 743015); also: nearly all actives have a fitted effect of over 60% in size; also: potency is read from the fitted curve at half-maximal effect
# [4] = qHTS assay to identify small molecule antagonists of the androgen receptor (AR) signaling pathway - cell viability counter screen (AID 743033; also: nearly all actives have a fitted effect of over 45% in size)
# [5] = qHTS assay to identify small molecule antagonists of the androgen receptor (AR) signaling pathway using the MDA cell line - cell viability counter screen (AID 743041; also: nearly all actives have a fitted effect of over 45% in size; also: potency is read from the fitted curve at half-maximal effect)
# Procedure, shortened: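 Cytotoxicity counter screen: MDA-kb2 AR-luc cells, compound + R1881, 16 h, 37C, 0% CO2; CellTiter-Fluor added at 15.5 h, fluorescence read after 30 min.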
# [6] = qHTS assay to identify small molecule antagonists of the thyroid receptor (TR) signaling pathway - cell viability counter screen (AID 743064); also: nearly all actives have a fitted effect of over 50% in size; also: potency is read from the fitted curve at half-maximal effect
# Procedure, shortened: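 In-well cytotoxicity read by CellTiter-Fluor (30 min, 37 C) following 23.5 h exposure of GH3 cells bearing a TRE-luciferase sensor. Compounds were added alongside 1 nM (final) T3 to drive TR transactivation.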
# [7] = qHTS assay for identifying genotoxic compounds that show differential cytotoxicity against isogenic chicken DT40 cell lines with known DNA damage response pathways - wild type cell line (AID 743012); also: nearly all actives have a fitted effect of over 60% in size
# Procedure, shortened: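 Endpoint: CellTiter-Glo luminescence, 30 min RT. Cells: wild type DT40, 300/well. Exposure: compounds in DMSO, 40 h, 37 C/5% CO2, after ~0.5 h pre-incubation.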
# [8] = biological target: Androgen receptor (Homo sapiens) (UniProt P10275); experiment: qHTS assay to identify small molecule agonists of the androgen receptor (AR) signaling pathway using the MDA cell line (AID 743040; also: nearly all actives have a fitted effect of over 20% in size)
# Chain of Androgen receptor (Homo sapiens) (P10275 whole entry, looked up): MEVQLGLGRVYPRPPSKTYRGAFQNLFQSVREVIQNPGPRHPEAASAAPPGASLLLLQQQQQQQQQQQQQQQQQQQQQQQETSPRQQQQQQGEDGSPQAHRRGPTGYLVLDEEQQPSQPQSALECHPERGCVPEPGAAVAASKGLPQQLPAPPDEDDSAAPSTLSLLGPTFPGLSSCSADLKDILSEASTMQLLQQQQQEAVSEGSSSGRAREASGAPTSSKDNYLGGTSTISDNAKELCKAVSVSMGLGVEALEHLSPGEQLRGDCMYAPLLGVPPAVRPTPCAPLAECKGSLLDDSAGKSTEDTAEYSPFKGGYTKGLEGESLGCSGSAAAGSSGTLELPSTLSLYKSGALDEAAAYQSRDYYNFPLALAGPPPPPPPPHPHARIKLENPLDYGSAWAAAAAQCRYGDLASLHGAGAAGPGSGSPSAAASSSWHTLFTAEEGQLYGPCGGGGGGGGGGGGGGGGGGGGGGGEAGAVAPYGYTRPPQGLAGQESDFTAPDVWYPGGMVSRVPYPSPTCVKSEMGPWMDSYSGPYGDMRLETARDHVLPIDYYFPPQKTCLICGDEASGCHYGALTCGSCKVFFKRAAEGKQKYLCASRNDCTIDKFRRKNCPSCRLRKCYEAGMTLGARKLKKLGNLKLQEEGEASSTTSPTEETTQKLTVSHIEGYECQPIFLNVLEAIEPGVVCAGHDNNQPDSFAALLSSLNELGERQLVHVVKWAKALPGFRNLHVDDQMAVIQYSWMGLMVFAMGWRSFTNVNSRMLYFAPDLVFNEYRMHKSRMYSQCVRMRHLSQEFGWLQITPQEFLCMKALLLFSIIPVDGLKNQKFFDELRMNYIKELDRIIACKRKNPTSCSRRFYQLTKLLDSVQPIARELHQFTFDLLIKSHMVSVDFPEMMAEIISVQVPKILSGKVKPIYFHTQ
# Procedure, shortened: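 Luciferase read-out, ONE-Glo, 30 min RT. Cells: MDA-kb2 AR-luc, MMTV promoter with AR and GR response elements. Compound exposure 16 h, 37C, 0% CO2, after 5 h pre-incubation. qHTS agonist mode.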
# [9] = biological target: Androgen receptor (Homo sapiens) (UniProt P10275); experiment: qHTS assay to identify small molecule agonists of the androgen receptor (AR) signaling pathway (AID 743036; active = well fitted activation curve with a large enough effect in the signal ratio in the repeat runs, with a control signal flat, not every such curve was filed as active; the % refers to the signal ratio)
# Procedure, shortened: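 Activation was read as beta-lactamase FRET signal from LiveBLAzer B/G substrate, added for 2 h at room temperature. Before that, GeneBLAzer AR-UAS-bla GripTite (HEK293) cells had 16 h compound exposure at 37C.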
# [10] = biological target: Androgen receptor (Homo sapiens) (UniProt P10275); experiment: qHTS assay to identify small molecule antagonists of the androgen receptor (AR) signaling pathway using the MDA cell line (AID 743042; also: nearly all actives have a fitted effect of over 55% in size)
# Procedure, shortened: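 MDA-kb2 breast carcinoma cells carrying MMTV-luciferase (AR/GR responsive) were co-treated with compounds and the agonist R1881 for 16 h at 37C. Inhibition read as ONE-Glo luminescence; CellTiter-Fluor fluorescence measured in parallel for cytotoxicity.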
smiles,measurement,setting,value
O=[N+]([O-])c1ccc(F)c(Cl)c1,Potency,[1],inactive
same,Potency,[2],inactive
same,Potency,[3],inactive
same,Potency,[4],inactive
same,Potency,[5],inactive
same,Potency,[6],inactive
Nc1ccc(NCCO)c([N+](=O)[O-])c1,Potency,[1],inactive
same,Potency,[7],inactive
same,Potency,[3],inactive
same,Potency,[4],inactive
same,Potency,[6],54.5 µM (active)
O=C(Nc1ccc2c(O)c(N=Nc3ccc(N=Nc4ccc(S(=O)(=O)O)cc4)cc3)c(S(=O)(=O)O)cc2c1)c1ccccc1,Potency,[1],inactive
same,Potency,[7],inactive
same,Potency,[4],inactive
same,Potency,[6],30.6 µM (active)
COC(C)=O,Potency,[1],inactive
same,Potency,[7],inactive
same,Potency,[3],inactive
same,Potency,[4],inactive
same,Potency,[5],inactive
same,Potency,[6],inactive
Cc1c(F)c(N2CCNC(C)C2)cc2c1c(=O)c(C(=O)O)cn2C1CC1 (stereo not drawn),Potency,[1],inactive
same,Potency,[7],inactive
same,Potency,[3],inactive
same,Potency,[5],inactive
CC(C)(C)CC(C)(C)c1ccc(Nc2ccc(C(C)(C)CC(C)(C)C)cc2)cc1,"viability change, negative = cytotoxic",[1],-8.5% [at 7.04 µM]
same,"activity, negative = cytotoxicity",[2],3.12% [at 8.53 µM]
same,"activity change, negative = cytotoxicity",[3],9.12% [at 8.55 µM]
same,"activity change, negative = cytotoxicity",[4],1.05% [at 7.04 µM]
same,"viability change, negative = cytotoxic",[5],-4.37% [at 8.47 µM]
same,"activity change, negative = cytotoxic",[6],10.6% [at 8.44 µM]
CC1(C)CCC[C@]2(C)[C@H]3CC(=O)O[C@]3(C)CC[C@@H]12,Potency,[1],inactive
same,Potency,[2],61.1 µM (active)
same,Potency,[6],inactive
C[Si](Cl)(c1ccccc1)c1ccccc1,Potency,[1],inactive
same,Potency,[4],inactive
C[C@H]1NCc2cc(-c3ccc4c(=O)c(C(=O)O)cn(C5CC5)c4c3OC(F)F)ccc21,Potency,[1],inactive
same,Potency,[3],inactive
same,Potency,[4],inactive
same,Potency,[5],inactive
Cl[Si](Cl)(c1ccccc1)c1ccccc1,Potency,[1],inactive
same,Potency,[3],inactive
same,Potency,[4],inactive
same,Potency,[5],inactive
CCCCCCCCCCC[C@@H](C[C@@H]1OC(=O)[C@H]1CCCCCC)OC(=O)[C@H](CC(C)C)NC=O,Potency,[1],inactive
same,Potency,[2],0.376 µM (active)
same,Potency,[4],inactive
same,Potency,[5],inactive
same,Potency,[6],inactive
Cc1ccc(N/N=c2\c(=O)cc/c(=N\Nc3ccc(S(=O)(=O)O)cc3)c2=O)c(C)c1,Potency,[1],inactive
same,Potency,[3],inactive
same,Potency,[4],inactive
same,Potency,[5],27.3 µM (active)
same,Potency,[6],61.1 µM (active)
Nc1ccc(Oc2ccc(Cl)cc2)cc1,Potency,[1],inactive
same,Potency,[3],59.8 µM (active)
same,Potency,[4],inactive
same,Potency,[5],inactive
same,Potency,[6],inactive
CC[N+](CC)(CC)CCOC(=O)C(C1CCCC1)C1CCCC1,Potency,[1],inactive
same,Potency,[3],8.41 µM (active)
same,Potency,[4],inactive
same,Potency,[6],inactive
S=C([S-])NCCNC(=S)[S-].S=C([S-])NCCNC(=S)[S-].[Mn+2].[Zn+2],Potency,[1],inactive
same,Potency,[2],33.5 µM (active)
same,Potency,[4],inactive
same,Potency,[5],inactive
c1cnccn1,Potency,[1],inactive
same,Potency,[2],inactive
same,Potency,[4],inactive
same,Potency,[5],inactive
same,Potency,[6],inactive
C1CCC(SSC2CCCCC2)CC1,Potency,[1],inactive
same,Potency,[3],inactive
same,Potency,[4],inactive
same,Potency,[5],inactive
[Cl][Pt-2]([Cl])([Cl])[Cl],Potency,[1],inactive
same,Potency,[3],inactive
same,Potency,[4],inactive
same,Potency,[5],inactive
FC(F)(F)c1cccc(Cl)c1,Potency,[1],inactive
same,Potency,[3],inactive
same,Potency,[4],inactive
same,outcome,[8],inactive
same,Potency,[6],inactive
COC(=O)c1ccccc1OC,Potency,[1],inactive
same,Potency,[2],inactive
same,Potency,[4],inactive
same,Potency,[5],inactive
CCO[C@@H]1O[C@H](C(COCc2ccccc2)OCc2ccccc2)[C@H](OCc2ccccc2)[C@H]1O (stereo partly drawn),Potency,[1],inactive
same,Potency,[3],14.3 µM (active)
same,Potency,[4],inactive
same,Potency,[5],inactive
same,Potency,[6],inactive
COc1ccc(-c2coc3cc(O)ccc3c2=O)cc1,Potency,[1],inactive
same,Potency,[2],30.6 µM (active)
same,Potency,[4],inactive
same,Potency,[6],inactive
CC(=O)OCC=C(C)C,Potency,[1],inactive
same,Potency,[3],inactive
same,Potency,[4],inactive
same,Potency,[9],inactive
same,outcome,[8],inactive
same,Potency,[5],inactive
same,Potency,[10],inactive
CN(C)Cc1cc(C(C)(C)C)c(O)c(C(C)(C)C)c1,Potency,[1],inactive
same,Potency,[2],17.2 µM (active)
same,Potency,[3],17.2 µM (active)
same,Potency,[5],inactive
c1ccc(C(O[C@@H]2CCCN(CCc3ccc4c(c3)OCO4)C2)c2ccccc2)cc1,Potency,[1],inactive
same,Potency,[2],30.6 µM (active)
same,Potency,[4],inactive
same,Potency,[5],inactive
